# The entries come from a sample that favours hits as a whole.
# MLL CXXC-DNA inh = blocks binding of human MLL CXXC domain to DNA; MLL-CXXC / FITC-HOXA9 DNA fluorescence polarization; Potency, µM (top dose mostly 115 µM), inactives show at the top dose activity change, negative = inhibition, usual class: inhibitors; 0.037% of 290,000 active; active means well fitted inhibition curve with a large enough effect in the polarisation, with a control signal flat, not every such curve was filed as active; inconclusive means small, poorly fitted or top-dose-only effect, or effect the other way, or a change in a side signal; inactive means no such curve, though single readings can be large or run the other way; the % refers to the polarisation; further: potency means the concentration at half of the fitted maximal effect
#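 Steps: dispense CXXC domain solution (7 uM) → pin compounds or unlabeled HOX-A9 DNA control → 5 min ambient → add FLSN-HOX-A9 solution (50 nM) → spin → 30 min ambient → fluorescence polarization. Tris pH 7.5/NaCl/DTT/BSA buffer.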
# MBNL1 CUG block = MBNL1-poly(CUG) RNA binding inhibition. TR-FRET MBNL1-His/biotin-(CUG)12 binding, 665/545 ratio. Potency, µM (titrated, usually from 57.5 µM), inactives show at the top dose activity change, negative = inhibition, most hits filed as inhibitors. 0.036% of 280,000 active. Q9NR56. AID 2675; active means well fitted inhibition curve with a large enough effect in the signal ratio, with a control signal flat, not every such curve was filed as active; inconclusive means small, poorly fitted or top-dose-only effect, or effect the other way, or a change in a side signal; inactive means no such curve, though single readings can be large or run the other way; the % refers to the signal ratio; further: potency means the concentration at half of the fitted maximal effect; on the % scale 0 is the no-effect control and ±100 the full control effect
#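 Compound titration spanned 92 nM–58 uM against the MBNL1-His/biotin-(CUG)12 complex. After 60 min at room temperature with 5 nM streptavidin-XL665 and 0.055 ng/ul terbium anti-His, ratiometric 665/545 nm emission (Ex 340 nm) normalized to controls.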
# Menin-MLL FL inh = displaces fluorescein MLL peptide from human menin; Fluorescence polarization, fluorescein-MLL peptide displacement from menin; FP activity change, % at 61.4 µM; 290,000 tested, under 10 active; AID 1766; active means well fitted curve in the direction sought with a large enough effect in the polarisation, not every such curve was filed as active; inconclusive means small, poorly fitted or top-dose-only effect, or effect the other way, or a change in a side signal; inactive means no such curve, though single readings can be large or run the other way; the % refers to the polarisation; further: % of control where 0% means no effect
# Menin MLL FP TR = displaces Texas Red mutant MLL peptide from human menin; O00255; Menin + Texas Red MLL mutant peptide, fluorescence polarization; Potency, µM (top dose mostly 61.6 µM), without a hit: top-dose FP activity change, negative = inhibition, most hits filed as inhibitors; 0.23% of 270,000 active; AID 1768; active means well fitted inhibition curve with a large enough effect in the polarisation, with a control signal flat, not every such curve was filed as active; inconclusive means small, poorly fitted or top-dose-only effect, or effect the other way, or a change in a side signal; inactive means no such curve, though single readings can be large or run the other way; the % refers to the polarisation; further: potency means the concentration at half of the fitted maximal effect; % of control where 0% means no effect
# * marks the source's active call; other numbers are inactive results; ? = inconclusive; . = not tested or not shown; [ ] = remark or other dose.
SMILES,MLL CXXC-DNA inh,MBNL1 CUG block,Menin-MLL FL inh,Menin MLL FP TR
CCN1C(C)=C(C)S/C1=C1\SC(=S)N(NC(C)=O)C1=O,15%,?,3,2%
Cn1c2ccccc2c2cc(/C=N/NC(=O)c3cc(O)cc(O)c3)ccc21,?,6%,1,?
CCC(C)c1ccc(NC(=O)NCc2cccnc2)cc1 (stereo not given),?,-12%,6,16%
Cc1ccc(-c2cc(C3C4C=CCC(C)C4C(=O)N3Cc3ccccc3)ccc2F)cc1 (stereo not given),.,.,1,?
FC(F)Sc1ccc(NC(=S)NC(c2ccccc2)c2ccccc2)cc1,7%,-3%,-1,16µM*
COc1cc(C(=O)N(Cc2cccnc2)Cc2cc3cc4c(cc3[nH]c2=O)OCCO4)cc(OC)c1OC,14%,0%,-1,18µM*
CCCCN1CCC[C@H]1CNC(=O)c1cc(C#N)c2ccccc2c1OC,.,.,6,-2%
O=C(O)C1C2C=CC(C2)C1C(=O)Nc1ccc2c(c1)OCCO2 (stereo not given),1%,4%,-2,8%
CCOC(=O)C1=C(CSc2nc(-c3ccccc3)ccc2C#N)OC(N)=C(C#N)C1c1ccc(OC)cc1 (stereo not given),40%,34%,?,14µM*
CC1(C)Cc2c(c(-c3ccco3)[nH]c(=O)c2C#N)CS1,-2%,22%,?,25µM*
COc1oc(=O)c2cc(N)ccc2c1Cl,.,.,10,25%
CC1(C)CCC[C@@](C)([C@H]2CC[C@]3(C)[C@@H]2[C@H](O)CC2[C@@]4(C)CC[C@H](O)C(C)(C)[C@@H]4[C@@H](O)C[C@]23C)O1 (stereo not given in full),.,.,-2,-28%
COc1ccc(CCNC(=O)C2CC(=O)N(c3ccc(Br)cc3)C2)cc1OC (stereo not given),-12%,-7%,4,-12%
CCN1/C(=C/c2sc(-c3ccccc3C)c[n+]2C)Sc2ccccc21,0%,?,-2,25µM*
CN(c1ccccc1)S(=O)(=O)c1ccc(NC(=O)c2ccc(-c3ccccc3)cc2)cc1,31%,5%,1,28µM*
CCOC(=O)NNc1ccc2nonc2c1[N+](=O)[O-],40µM*,.,-2,.
C[C@H]1Cc2c(COc3ccccc3)nc3c(c2CO1)CN(C(=O)C1CC1)CC3,.,.,4[11.7 µM],-9%[11.7 µM]
Cc1cc(NC(=O)CCCN2C(=O)/C(=C/c3cccs3)SC2=S)no1,-18%,.,4,18µM*
NC(=O)c1ccc(NC(=O)COC(=O)c2c3c(nc4ccccc24)/C(=C\c2cccs2)CCC3)cc1,9%,30%,12,?
CCC(=O)/C=C1/Sc2ccccc2N1CC,6%,22%,1,0%
CC1=C(c2ccc(NN=C(C#N)C#N)cc2)NNC(=O)C1,-3%,.,4,36%
COc1cc(/C=N/NC(=O)C2c3ccccc3Oc3ccccc32)ccc1O,7%,6%,2,2.8µM*
COc1ccc(N2CCN(CC(O)COc3ccc(F)cc3)CC2)cc1 (stereo not given),-4%,-4%,-17,20µM*
COc1cccc(/C=C2\SC(=S)N(CCCC(=O)Nc3cc(C)on3)C2=O)c1,6%,-2%,?,?
COc1ccc(C(OCCN2CCC[C@H](C(=O)O)C2)(c2ccc(OC)cc2)c2ccc(OC)cc2)cc1,.,.,1,-7%
COc1ccc(N2CCN(CC(O)COC(c3ccc(F)cc3)c3ccc(F)cc3)CC2)cc1 (stereo not given),24%,3%,-14,18µM*
COc1ccc(N2CCN(C(=O)c3cc4cc(Cl)ccc4[nH]3)CC2)cc1,-14%,7%,-2,32µM*
O=S(=O)(Nc1ccc(-c2nc3cccnc3s2)cc1)c1cccs1,14%,8%,3,22µM*

# High-throughput results from PubChem.
